# Bioassay records deposited in PubChem BioAssay by Broad Institute.
# HIV Env fusion – inhibitors of HIV-1 Env-driven cell-cell fusion, primary screen, HeLa-JRFL effector, CEM21 target cells, luciferase. hit rate 1.1% among 360,000. AID 651610, 2012. inhibition, % at 12.3 µM;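 active means mean replicate inhibition score of at least 50 and every replicate individually at or above 50; inconclusive means only one of the two criteria met; inactive means mean below 50 and not all replicates reaching 50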
# PAX8 reporter – inhibitors of PAX8-driven TPO luciferase reporter, primary screen, RMG-I cells, single concentration | SteadyGlo, 24 h | inhibition, % at 12.6 µM | hit rate 1.2% among 360,000;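 active means mean replicate inhibition at least 60% with every replicate also reaching 60%; inconclusive means only one of the two criteria is met; inactive means mean below 60% and not all replicates reaching 60%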;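 further: luciferase light reporting Pax8 driven TPO promoter activity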
# Glyco luc inh – increase of ERlucT glycosylation luciferase signal, primary screen, N-linked glycosylation inhibitor project, D54 ERlucT cells, luminescence, set 2. D54 ERlucT glycosylation luciferase reporter, 24 h; percent of 100 nM tunicamycin response. reporter increase, % at 12.5 µM. hit rate 0.23% among 360,000;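 active means mean luciferase reporter signal, scaled so untreated is 0 and the glycosylation-blocking control 100, at or above a set limit in every replicate; inconclusive means mean reaches the limit but not every replicate does; inactive means mean below the limit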;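 further: luciferase carries N-glycosylation sites so blocking glycosylation raises the light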
# EBV LMP1 NFkB – EBV LMP1-driven NF-kappaB luciferase reporter inhibitors, primary screen, cell-based, luminescence, single point | LMP1-induced NF-kappaB luciferase reporter cells | inhibition, % at 12.5 µM | hit rate 0.69% among 350,000 | AID 504558, 2011; in the data active means inhibition above about 41%; inconclusive means no clear call, values can overlap the other calls
# NSD2 inh – NSD2 histone methyltransferase inhibitors, primary screen, biochemical, AlphaScreen, single concentration, set 2 | Histone-lysine N-methyltransferase NSD2 (Homo sapiens), O96028 | NSD2 peptide methylation, 120 min | inhibition, % at 12.5 µM | hit rate 0.54% among 310,000 | AID 743445, 2014; in the data active means inhibition above about 50%
# Shn3 3UTR inh – reduction of Shn3 3'UTR firefly luciferase signal, primary screen, Schnurri-3 inhibitor project, cell-based, Clone20 osteoblasts, set 2. Clone20 osteoblast Shn3 3'UTR firefly luciferase, 24 h. inhibition, % at 12.5 µM. hit rate 0.52% among 360,000;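 active means mean inhibition of at least 75% with every replicate also reaching 75%; inconclusive means mean inhibition at least 75% but some replicate below; inactive means mean inhibition below 75%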
# A number is an active result; n = inactive; u = inconclusive; x = no result given; + = active, no number. Sampled rows, rich in hits. Any-hit rate of the full collection: about 2.8%.
SMILES,HIV Env fusion,PAX8 reporter,Glyco luc inh,EBV LMP1 NFkB,NSD2 inh,Shn3 3UTR inh
COc1ccc(-n2nnnc2C(c2cccc(OC)c2OC)N2CCC(n3c(=O)[nH]c4ccccc43)CC2)cc1 (stereo unspecified),n,n,n,x,x,n
COC(=O)C1=C(c2ccc(F)cc2OCc2ccccc2)C[C@@H]2CC[C@H]1N2C(=O)NCc1ccc(C(F)(F)F)cc1,n,88,n,n,x,93
CC1C(OC(=O)CCC(=O)NC(C)(C)CO)O[C@H]2OC3(C)CC[C@H]4[C@H](C)CCC1C24OO3 (stereo partly specified),n,77,n,n,x,n
C[C@H](CO)N1C[C@H](C)[C@H](CN(C)C(=O)Oc2cccc3ccccc23)OCc2cn(nn2)CCCC1=O,x,n,x,x,x,x
O=c1[nH]c2ccccc2n1C1CCN(Cc2ccc(-c3[nH]c4cc5ncnc5cc4nc3-c3ccccc3)cc2)CC1,n,72,x,x,x,x
CN1CCN(C(=O)CN=[N+]=[N-])CC1,n,n,x,x,x,x
CC[C@H]1C=C(C(=O)N[C@@]2(C(=O)O)C[C@H]2CC)[C@H]2CCC(=O)[C@H]2C1,n,n,x,x,x,x
Cc1cccc(C)c1-n1nnnc1C(c1cc2ccccc2o1)N1CCC(n2c(=O)[nH]c3ccccc32)CC1 (stereo unspecified),n,n,n,x,x,96
CCCC#Cc1ccc([C@H]2[C@H](CO)N3CCCCN(C(=O)Cc4ccccn4)C[C@@H]23)cc1,x,n,x,x,x,x
O=C(Cc1ccncc1)N1CCCCN2[C@H](C1)[C@@H](c1ccc(C#Cc3ccccc3F)cc1)[C@@H]2CO,x,n,x,x,x,x
COC(=O)C1=C(c2cc3ccccc3s2)C[C@@H]2CC[C@H]1N2C(=O)NCc1ccc(C(F)(F)F)cc1,n,66,n,n,x,n
COC(=O)C1=C(c2ccccc2OCc2ccccc2)C[C@@H]2CC[C@H]1N2C(=O)NCc1ccc(C(F)(F)F)cc1,n,n,n,n,x,n
COC(=O)[C@H]1[C@H](CO)[C@H]2Cn3c(ccc(C4=CCCCC4)c3=O)[C@@H]1N2C(=O)NC(C)C,x,n,x,x,x,x
Cc1cc2c(C(C)C)c(O)c(O)c(C=O)c2c(O)c1-c1c(C)cc2c(C(C)C)c(O)c(O)c(C=O)c2c1O,61,104,n,x,x,92
CN1[C@@H]2c3cccc(=O)n3C[C@H]1[C@H](CO)[C@H]2C(=O)NCC1CC1,n,n,x,x,x,x
COC(=O)[C@H]1[C@H](CO)[C@H]2Cn3c(ccc(-c4cncnc4)c3=O)[C@@H]1N2S(=O)(=O)c1ccccc1C,x,n,x,x,x,x
O=C1NC(=O)N(Cc2ccc(F)cc2)C(=O)/C1=C\C=C\c1ccco1,n,n,u,n,n,n
CN(CC1COc2ccccc2O1)c1nc(-c2cccnc2)nc2ccccc12 (stereo unspecified),65,n,n,n,n,n
Fc1ccc(C(OCCN2CCN(CCCc3ccccc3)CC2)c2ccc(F)cc2)cc1,71,u,n,n,x,87
Cc1cccc(N2C(=O)NC(=O)/C(=C\c3cc(C)n(-c4sc5c(c4C#N)CCCC5)c3C)C2=O)c1C,n,n,n,n,60,n
COc1ccc(-n2nnnc2C(c2cccs2)N2CCC(n3c(=O)[nH]c4ccccc43)CC2)cc1 (stereo unspecified),n,71,n,x,x,n
CN1C(=O)NC(=O)/C(=C/c2ccc([N+](=O)[O-])s2)C1=O,n,n,n,n,n,x
O=c1[nH]c2cc(Cl)ccc2n1C1CCN(Cc2ccc(-c3nc4ccccc4nc3-c3ccccc3)cc2)CC1,n,n,x,x,x,x
O=C1NC(=O)N(C2CCCCC2)C(=O)C1C1c2ccccc2C(=O)N1Cc1ccccc1 (stereo unspecified),x,x,n,78,x,n
COc1cccc(C(c2nnnn2Cc2ccccc2)N2CCC(n3c(=O)[nH]c4ccccc43)CC2)c1OC (stereo unspecified),n,91,n,x,x,n
SMILES,HIV Env fusion,PAX8 reporter,Glyco luc inh,EBV LMP1 NFkB,NSD2 inh,Shn3 3UTR inh
C/C=C/c1ccc([C@@H]2[C@H]3CN(C(=O)Cc4cccnc4)CCCCN3[C@H]2CO)cc1,x,n,x,x,x,x
NC(Cc1ccc(O)cc1)C(=O)NN=Cc1ccc(N(CCCl)CCCl)cc1 (stereo unspecified),n,n,n,48,n,n
O=C1NC2C(=CC(O)C(O)C2O)c2cc3c(cc21)OCO3 (stereo unspecified),100,123,n,78,x,90
O=C(Cc1ccccc1)N1CCCCN2[C@H](CO)[C@H](c3ccc(-c4ccccc4)cc3)[C@H]2C1,x,n,x,x,x,x
CC(C)CC(NC(=O)CCCNC(=O)CCC(=O)OC1O[C@H]2OC3(C)CC[C@H]4[C@H](C)CCC(C1C)C24OO3)C(=O)O (stereo partly specified),n,74,n,n,n,n
O=C1NC2C(=CC(O)C(O)C2O)c2cc3c(c(O)c21)OCO3 (stereo unspecified),64,x,n,95,n,96
CN1C(=O)NC(=O)/C(=C\c2ccc([N+](=O)[O-])o2)C1=O,x,x,n,n,+,n
O=c1[nH]c2ccccc2n1C1CCN(C(c2cc3ccccc3o2)c2nnnn2Cc2ccccc2)CC1 (stereo unspecified),n,108,n,x,x,n
O=c1[nH]c2ccccc2n1C1CCN(C(c2cccc3ccccc23)c2nnnn2Cc2ccccc2)CC1 (stereo unspecified),n,73,n,x,x,n
Fc1ccc(C(OCCN2CCCC2)c2ccc(F)cc2)cc1,n,n,n,u,n,n
COc1ccc(-n2nnnc2C(c2ccccc2)N2CCC(n3c(=O)[nH]c4ccccc43)CC2)cc1 (stereo unspecified),n,78,n,x,x,n
C=CCN1C(=S)N[C@@H]2c3ccccc3O[C@@]1(C)[C@@H]2C(=O)OCC,n,n,x,x,x,x
O=c1[nH]c2ccccc2n1C1CCN(C(CCc2ccccc2)c2nnnn2C2CCCC2)CC1 (stereo unspecified),n,n,n,x,x,n
CCCNC(=O)N1[C@@H]2c3ccc(-c4cccc(C(=O)N(C)C)c4)c(=O)n3C[C@H]1[C@H](CO)[C@H]2C(=O)O,x,n,x,x,x,x
CCCC#Cc1ccc([C@H]2[C@H]3CN(C(=O)Cc4ccccn4)CCCCN3[C@H]2CO)cc1,x,n,x,x,x,x
Cc1cccc(C)c1-n1nnnc1C(c1ccccc1OC(F)(F)F)N1CCC(n2c(=O)[nH]c3ccccc32)CC1 (stereo unspecified),n,n,n,x,x,n
c1ccc(CCCN2CCN(CCOC(c3ccccc3)c3ccccc3)CC2)cc1,n,n,n,82,x,n
O=C1NC2C(O)C(O)C(O)C(O)C2c2cc3c(c(O)c21)OCO3 (stereo unspecified),119,105,n,92,n,87
CCCCN1C(=O)/C(=C/C=C/c2ccco2)C(=O)NC1=S,n,n,n,n,108,n
